# Inconclusive results are not listed. Unmarked numbers belong to inactive results. Activity calls are given as the source filed them. Calls follow the shape of the dose curve; as a rule, active = well fitted inhibition curve with a large enough effect; inconclusive = small, poorly fitted or top-dose-only effect, or effect the other way; inactive = flat fitted curve, though single readings scatter.
# Test: Quantitative high throughput screen for delayed death inhibitors of the malarial parasite plastid, 48 hour incubation (AID 488752); also: nearly all actives have a fitted effect of over 65% in size
# Details: Plasmodium falciparum growth; series mostly up to 28.7 µM; activity change, negative = inhibition: at the top concentration
# Text: NIH Molecular Libraries Probe Production Network [MLPCN]
# NIH Chemical Genomics Center [NCGC]
# Assay Provider: David Fidock and Eric Ekland, Columbia University
# The goal of this screen is to discover new antimalarial compounds that act by inhibiting the development of the apicoplast in the malarial parasite Plasmodium falciparum. The biochemical processes that make this organelle essential for erythrocytic stage parasites are not well understood. However, antibiotics, such as azithromycin and tetracycline, which target the apicoplast translational machinery, have a potent antimalarial effect.
# We have developed a cell-based assay that measures parasite growth based on the expression of an integrated copy of a firefly luciferase reporter. To detect small molecules that cause this 'delayed death' phenotype, erythrocytes infected with the luciferase-expressing parasites were incubated with compounds for either one or two generations, corresponding to 48 and 96 hours, respectively. Compounds that inhibit parasite growth in the second generation, but not the first, should be enriched in antimalarials that target the apicoplast. Growth inhibition is detected by a decrease in luciferase activity
# Four microliters of culture medium (RPMI 1640 with 0.5% w/v Albumax (GIBCO), 24 mM sodium bicarbonate and 10 ug/mL gentamycin) were dispensed by a Multi-drop Combi into white solid 1536-well plates (Grenier) and 23 nL compound was added by a pin tool. Four microliters of infected erythrocytes (2% hematocrit, 0.1% parasitemia final concentration) in culture medium were dispensed and the plates incubated for 48 hours at 37 C in 5% CO2. Two microliters of luciferase detection reagent was added and luminescence was detected by a ViewLux (PerkinElmer) reader
# % is scaled to controls: 0 for no effect and ±100 for the full control effect; potency is read from the fitted curve at half-maximal effect.
Structure (SMILES),"activity change, negative = inhibition",Potency
Cc1nc2c([nH]1)c(=O)n(C)c(=O)n2Cc1ccco1,11.5%,
CN(C)CCCN1c2ccccc2Sc2ccccc21,-2.99%,
CN(C)CC/C=C1\c2ccccc2COc2ccccc21,-21.6%,
Cc1nnc(SCC2=C(C(=O)O)N3C(=O)[C@@H](NC(=O)Cn4cnnn4)[C@H]3SC2)s1,12.6%,
CCN1CCC[C@H]1CNC(=O)c1c(O)c(Cl)cc(Cl)c1OC,-1.23%,
C[N+](C)(C)CCCCCCCCCC[N+](C)(C)C,,1.04 µM (active)
O=C(O)CN(CCOCCOCCN(CC(=O)O)CC(=O)O)CC(=O)O,5.08%,
COCC(=O)O[C@]1(CCN(C)CCCc2nc3ccccc3[nH]2)CCc2cc(F)ccc2[C@@H]1C(C)C,,5.86 µM (active)
CCN(CC)CCOCCOC(=O)C1(c2ccccc2)CCCC1,-15.1%,
Cc1nc2ccccn2c(=O)c1CCN1CCC(C(=O)c2ccc(F)cc2)CC1,-18.2%,
CN=C(NC#N)NCCSCc1nc[nH]c1C,20.4%,
CCc1cccc(N(C)C(N)=Nc2cccc3ccccc23)c1,-25.5%,
Cc1ccc(Cl)c(Nc2ccccc2C(=O)O)c1Cl,0.998%,
NC(=O)N1c2ccccc2C=Cc2ccccc21,15%,
NC/C=C/C(=O)O,5.11%,
CN1CCN(CC(=O)N2c3ccccc3C(=O)Nc3cccnc32)CC1,8.22%,
COc1cc(Cc2cnc(N)nc2N)cc(OC)c1OC,-22.4%,
CC(=O)OCC1=C(C(=O)O)N2C(=O)[C@@H](NC(=O)Cc3cccs3)[C@H]2SC1,9.47%,
CCN(CC)CC(=O)Nc1c(C)cccc1C,-4.64%,
COC(=O)[C@H]1[C@H]2C[C@@H]3c4[nH]c5cc(OC)ccc5c4CCN3C[C@H]2C[C@@H](OC(=O)c2cc(OC)c(OC)c(OC)c2)[C@@H]1OC,,1.47 µM (active)

Structure (SMILES),"activity change, negative = inhibition",Potency
O=C(O)CP(=O)(O)O,-14.7%,
CC(C(=O)O)c1ccc(CC2CCCC2=O)cc1 (stereo not given),1.91%,
C[C@H](CS)C(=O)N1CCC[C@H]1C(=O)O,-24.1%,
CCN(Cc1ccncc1)C(=O)C(CO)c1ccccc1 (stereo not given),-11.7%,
CC(=O)Oc1cc(C(C)C)c(OCCN(C)C)cc1C,9.36%,
c1ccc2c(c1)CCCC2C1=NCCN1 (stereo not given),-21.2%,
COc1cc(C(=O)OCCCN2CCCN(CCCOC(=O)c3cc(OC)c(OC)c(OC)c3)CC2)cc(OC)c1OC,,13.1 µM (active)
O=C(CCNNC(=O)c1ccncc1)NCc1ccccc1,-4.25%,
CCCN(CCC)C(=O)C(CCC(=O)O)NC(=O)c1ccccc1 (stereo not given),13.8%,
CC(=O)Nc1nnc(S(N)(=O)=O)s1,-3.83%,
Cc1ccc(=O)n(-c2ccccc2)c1,9.83%,
CN(C(=O)CCCOc1ccc2[nH]c(=O)ccc2c1)C1CCCCC1,-25.5%,
OCCN1CCN(CC/C=C2/c3ccccc3Sc3ccc(C(F)(F)F)cc32)CC1,,8.28 µM (active)
C[C@]12CCC(=O)C=C1CC[C@@H]1[C@@H]2CC[C@@]2(C)[C@H]1CC[C@]2(O)C(=O)CO,-2.53%,
COCCc1ccc(OCC(O)CNC(C)C)cc1 (stereo not given),10.7%,
COC(=O)C1=C(C)NC(C)=C(C(=O)OCCN(C)Cc2ccccc2)C1c1cccc([N+](=O)[O-])c1 (stereo not given),,2.94 µM (active)
CCOC(=O)C1=C(C)NC(C)=C(C(=O)OC)C1c1cccc(Cl)c1Cl (stereo not given),,11.7 µM (active)
CCN(CC)CCNC(=O)c1cc(S(C)(=O)=O)ccc1OC,0.789%,
N[C@@H](COP(=O)(O)O)C(=O)O,2.21%,
C(=C\c1ccccc1)/CN1CCN(C(c2ccccc2)c2ccccc2)CC1,5.5%,
